Assay outcomes as filed in PubChem BioAssay.
Epigenetic derep = regulators of epigenetic silencing causing reporter derepression in mouse cells; murine LDR cells, GFP reporter derepression, 30 h; Potency, µM (doses to about 53.9 µM), for inactives: top-dose GFP activation, actives largely listed as activators; 280,000 compounds, 0.2% hits; active means well fitted activation curve with a large enough effect; further: potency means the concentration at half of the fitted maximal effect; % of control where 0% means no effect; nearly all actives have a fitted effect of over 60% in size
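Murine LDR cells carrying a silenced, genomically integrated CMV-driven GFP reporter were exposed to compound for 30 hours at 37 C. After PBS washes, GFP-positive cells (20–120 um objects) were counted by laser-scanning microplate cytometry.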
D1 agonist = activates the human D1 dopamine receptor. P21728. HEK293 T-REx D1 cells, calcium flux, agonist mode. activation, % at 2 µM. 360,000 compounds, 1% hits; further: 0% is about no effect
Target sequence (P21728 whole entry, looked up): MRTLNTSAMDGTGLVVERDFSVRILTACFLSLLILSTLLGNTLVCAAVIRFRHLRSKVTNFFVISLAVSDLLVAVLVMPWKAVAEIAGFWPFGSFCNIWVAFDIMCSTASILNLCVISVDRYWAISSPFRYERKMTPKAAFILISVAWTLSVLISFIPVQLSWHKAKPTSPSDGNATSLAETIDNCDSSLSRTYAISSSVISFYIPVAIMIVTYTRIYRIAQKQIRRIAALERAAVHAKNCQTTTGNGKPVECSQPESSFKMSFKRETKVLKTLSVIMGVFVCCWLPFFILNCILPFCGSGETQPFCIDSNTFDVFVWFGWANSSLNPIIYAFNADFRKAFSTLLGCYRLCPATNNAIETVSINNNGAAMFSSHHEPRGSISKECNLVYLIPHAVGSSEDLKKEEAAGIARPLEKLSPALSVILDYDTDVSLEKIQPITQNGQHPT
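Agonism was scored from calcium flux recorded over 180 s (1 read/s) after pintool compound addition, following a 10-cycle baseline. Cells were inducible force-coupled HEK293 TREx D1, plated overnight at 30 C and loaded with no-wash calcium dye.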
D1 antag = human D1 dopamine receptor antagonism. P21728. HEK293 TREx D1 cells, calcium flux, dopamine EC80; stronger effect = lower value. activity change, negative = inhibition, % at 10 µM. 360,000 compounds, 3.2% hits. AID 504652; in the data active means activity change below about -30%; further: on the % scale 0 is the no-effect control and ±100 the full control effect
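Kinetic fluorescence of a calcium dye serves as the read-out. D1-expressing Hek293 Trex cells, induced overnight at 30 C, are exposed to compound for 180 s before an EC80 dopamine addition, then read 180 s further.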
D1 PAM = human D1 dopamine receptor positive modulation; P21728; HEK293 TREx D1 cells, calcium flux, dopamine EC20 potentiation; potentiation, % at 10 µM; 360,000 compounds, 0.036% hits; in the data active means potentiation above about 30%; further: 0% is about no effect
TRHR enhancer = allosteric enhancers of human TRH receptor; P34981; TRHR cells, fluo-8 calcium fluorescence, EC20 TRH enhancement; enhancement, % at 2 µM; 360,000 compounds, 0.66% hits; AID 493056; in the data active means enhancement above about 30%; further: 0% is about no effect
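TRHR-expressing cells loaded with fluo-8 calcium dye were read kinetically (ex 480/em 530) during compound addition, then stimulated with an EC20 of TRH (10 nM final). Enhancement of the Gq-mediated intracellular calcium response was scored.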
TRHR ag = activates the human TRH receptor; TRHR cells, calcium flux fluo-8, FDSS agonist mode; activation, % at 2 µM; 360,000 compounds, 0.18% hits; further: 0% is about no effect
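In this calcium-flux screen, cells bearing human TRHR are dye-loaded with fluo-8, baselined for 10 cycles, then exposed to library compounds; positive kinetic calcium responses during the agonist phase mark hits, with TRH as control.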
Starred values were filed as active, the others as inactive; ? = inconclusive; . = no result given; [ ] = dose if it differs, or a comment. In the library only some 4.6% were active in any assay of this set; here they are far more common. Unless noted, no stated cut-off is given here; in the data, active means activation above about 30%; inactive means the rest.

SMILES	Epigenetic derep	D1 agonist	D1 antag	D1 PAM	TRHR enhancer	TRHR ag
Cc1cc(C)n2ncc(C(=O)O)c2n1	1.5%	-1.5	-46.0*	-3.5	1.5	-0.2
Cc1c(-c2ccc(Cl)cc2)c(=O)oc2c(CN3CCN(CCO)CC3)c(O)ccc12	-1.8%	-1.2	2.9	-3.2	-1.8	-0.9
O=C1CC(c2c(Cl)cccc2Cl)c2c(ccc3ccccc23)N1 (centres undefined)	-0.1%	1.1	13.6	2.4	-4.4	-0.3
O=c1c2cc(NC(=S)NCCCN3CCC(Cc4ccccc4)CC3)ccc2nc2n1CCCCC2	-3.0%	46.1*	-41.2*	-9.4	13.4	2.6
Cn1cccc1C(=O)NC(=O)COC(=O)c1ccccc1O	0.0%	8.0	0.2	-3.1	4.9	0.7
O=C(c1ccoc1)N1CCCC(N2CCN(c3ccc(F)cc3)CC2)C1 (centres undefined)	.	0.2	-6.3	-5.0	-1.3	0.3
Cc1ccc(C2=CC(c3ccccc3F)n3c(nc4ccccc43)N2)cc1C (centres undefined)	1.1%	13.3	-2.1	-4.8	5.2	3.1
Cc1ccc([N+](=O)[O-])cc1S(=O)(=O)N1CCn2cccc2C1c1ccccc1 (centres undefined)	1.6%	5.6	.	4.4	-4.1	0.4
COc1cc(C(=O)Oc2ccccc2)ccc1OCc1c(C)noc1C	2.4%	5.0	-37.1*	-9.0	5.0	0.7
CN1CCN(C2=CC3=CC(=C(C#N)C#N)CCC3CC2)CC1 (centres undefined)	?	722.7*	13.2	37.5*	17.2	315.0*
CC(=O)c1ccc(NS(=O)(=O)c2c(C)cc(C)cc2C)cc1	-4.5%	3.6	-5.4	-0.8	2.6	-0.3
Cn1cc(Br)c(C(=O)NNC(=O)c2ccccc2)n1	2.5%	2.5	6.5	-7.4	32.5*	-0.1
Cc1ccccc1CS(=O)(=O)CCC(=O)NCCCN1CCOCC1	0.0%	-0.1	-44.1*	-0.2	-5.3	-0.8
Cc1nn(Cc2ccccc2Cl)c2sc(C(=O)Nc3ccccc3N3CCOCC3)cc12	-1.3%	3.1	-37.9*	-4.0	2.1	0.1
CC(=O)Nc1ccc(S(=O)(=O)NNC(=O)COc2ccc(C)cc2)cc1	1.1%	0.3	-33.3*	-19.4	0.0	0.3
COC(=O)c1cccc(NC(=S)Nc2ccccc2Cl)c1	0.0%	2.9	7.3	-2.9	5.4	0.3
Cc1cc(C)cc(NC(=O)C(Cc2ccccc2)NS(=O)(=O)c2ccc3c(c2)CCC(=O)N3)c1 (centres undefined)	-1.1%	1.8	-5.8	0.4	14.3	0.0
CC(=O)N1CCCc2cc(S(=O)(=O)N3CCCC(C(=O)N4CCN(c5ccccc5F)CC4)C3)ccc21 (centres undefined)	0.0%	3.3	-38.8*	-3.6	1.3	0.1
O=[N+]([O-])c1ccc(C2=NN(c3ccccc3)C(c3ccco3)C2)cc1 (centres undefined)	2µM*	295.7*	-66.9*	-9.6	1.7	59.1*
Cc1ccc(NC(=O)C2(c3ccc([N+](=O)[O-])cc3)CCCC2)cc1	0.1%	22.7	3.2	4.6	33.3*	4.7
CCc1ccc(OCCCC(=O)NCc2ccco2)cc1	-1.1%	-1.1	-7.3	-4.0	4.6	-1.5
CCC(C)NC(=O)c1cc2cc(S(=O)(=O)N3CCCCC3)ccc2n1C (centres undefined)	-4.2%	2.1	-9.0	-0.7	8.4	-0.1
CC1=C(C(=O)Nc2ccccc2)C(c2cccnc2)n2nc(SCc3ccccc3F)nc2N1 (centres undefined)	0.8%	11.1	-2.7	1.2	-2.6	-0.7
Cn1ccc2cc(S(=O)(=O)N3CCCN(C(=O)Nc4ccccc4Br)CC3)ccc21	-1.7%	5.8	8.3	0.3	4.8	-0.4
CCC(=O)N1CCc2cc(S(=O)(=O)NCCC(=O)Nc3ccc(OC)cc3)ccc21	.	1.2	1.5	-4.1	2.6	-0.1
Cc1cccc(Nc2c3c(nc4nncn24)CCC3)c1C	2.0%	-1.2	9.8	-0.5	2.1	-0.5
CCOc1cc(/C=N/NC(=O)c2ccncc2)ccc1OC(=O)c1ccccc1	.	3.8	-39.5*	-9.8	-5.6	-0.3
COc1ccc(C(=O)CN2C3=NCCCN3c3ccccc32)cc1OC	-8.2%	-0.5	-44.2*	-2.1	-6.9	-0.4
CCOC(=O)c1sc(=S)n(C)c1N	1.1%	2.4	-33.4*	-7.0	0.6	-0.5
